Test results taken from the supplement of paper PMC10849652.
The full data set covers some 8,800 targets. This sample favours those with a hit. About 0.5% of all pairs of compound and target were hits. Unmarked numbers belong to inactive results.

Key:
Assay in all cases: log2 fold change, soluble protein after heating vs DMSO (PISA); higher = thermal stabilisation; K562 lysate, 10 uM; active = over 0.2 and 3.5 SD of the protein, either way, in both replicates (recomputed)
[1] = compound: CCCS(=O)(=O)Nc1ccc(F)c(C(=O)c2c[nH]c3ncc(-c4ccc(Cl)cc4)cc23)c1F [vemurafenib]
Summary of the method: (§1)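 K562 pellets were dounce-homogenised in PBS pH 7.4 with 1 mM MgCl2, and the crude extract at 1 mg/mL protein was treated with 10 μM compound for 30 min. Aliquots were heated for 3 min across 48°C-58°C, pooled, and brought to 0.5% NP-40 at 4°C; soluble protein was the supernatant after 21,000xg for 90 min. Soluble protein was quantified by TMTpro 16plex LC-MS/MS with channel sums equalised, and reported as log2 fold change in thermal stability against DMSO controls, with values from duplicates.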

[2] = compound: CCCS(=O)(=O)Nc1ccc(F)c(C(=O)c2c[nH]c3ncc(Cl)cc23)c1F
Summary of the method: as §1

[3] = compound: CCN(CCCOc1ccc2c(Nc3cc(CC(=O)Nc4cccc(F)c4)[nH]n3)ncnc2c1)CCOP(=O)(O)O [barasertib]
Summary of the method: as §1

[4] = compound: CC[C@@H]1C(=O)N(C)c2cnc(Nc3ccc(C(=O)NC4CCN(C)CC4)cc3OC)nc2N1C1CCCC1
Summary of the method: as §1

[5] = compound: CC[C@@H]1C(=O)N(C)c2cnc(Nc3ccc(C(=O)N[C@H]4CC[C@H](N5CCN(CC6CC6)CC5)CC4)cc3OC)nc2N1C(C)C [volasertib]
Summary of the method: as §1

[6] = compound: CCn1c(C(=O)N(C2CC2)C2CC2)cc2c3c(ncn3C)c(Nc3cc(C)n(C)n3)nc21
Summary of the method: as §1

[7] = compound: CCn1cc(-c2ccnc3[nH]c(-c4cccc(CN(C)C)c4)cc23)c(-c2ccc(NC(=O)N(C)C)cc2)n1
Summary of the method: as §1

[8] = compound: CN1CCC(CNc2ccc3ncc(-c4cccc(OC(F)(F)F)c4)n3n2)CC1
Summary of the method: as §1

[9] = compound: CN1CCN(CCOc2cc(OC3CCOCC3)c3c(Nc4c(Cl)ccc5c4OCO5)ncnc3c2)CC1 [saracatinib]
Summary of the method: as §1

[10] = compound: CN1CCN(c2nc(C3=C(c4c[nH]c5ccccc45)C(=O)NC3=O)c3ccccc3n2)CC1 [sotrastaurin]
Summary of the method: as §1

[11] = compound: CN1CC[C@H](c2c(O)cc(O)c3c(=O)cc(-c4ccccc4Cl)oc23)[C@H](O)C1 [alvocidib]
Summary of the method: as §1

[12] = compound: CN1CCc2c(c3ccccc3n2Cc2ccc(C(=O)NO)cc2)C1 [Tubastatin A]
Summary of the method: as §1

[13] = compound: CNC(=O)C1=CC=CC=C1NC2=NC(=NC=C2Cl)NC3=C(C=C(C=C3)N4CCOCC4)OC
Summary of the method: as §1

[14] = compound: CNC(=O)c1ccc(Nc2ncc(C(F)(F)F)c(NCc3nccnc3N(C)S(C)(=O)=O)n2)cc1 [defactinib]
Summary of the method: as §1

[15] = compound: CNc1nc(-c2ccc3c(N)n[nH]c3c2)cc(N2C[C@@H](C(=O)NC3CCCCC3)CC[C@H]2C)n1
Summary of the method: as §1

[16] = compound: COC(=O)N[C@@H](C)CNc1nccc(-c2cn(C(C)C)nc2-c2cc(Cl)cc(NS(C)(=O)=O)c2F)n1 [encorafenib]
Summary of the method: as §1

[17] = compound: COC(=O)[C@H](CCSC)NC(=O)C1=C(C=C(C=C1)NC[C@H](CS)N)C2=CC=CC=C2
Summary of the method: as §1

[18] = compound: COc1cc(Nc2ncc3c(n2)-c2ccc(Cl)cc2C(c2c(F)cccc2OC)=NC3)ccc1C(=O)O [alisertib]
Summary of the method: as §1

[19] = compound: COc1cc2nc(-c3cc(F)ccc3O)nc(N[C@@H]3CNC[C@H]3C(C)(C)O)c2cc1OC
Summary of the method: as §1

[20] = compound: COc1cc2ncnc(Nc3ccc(F)c(Cl)c3)c2cc1OCCCN1CCOCC1 [gefitinib]
Summary of the method: as §1

Chain of UniProt O00471 (O00471 whole entry, looked up): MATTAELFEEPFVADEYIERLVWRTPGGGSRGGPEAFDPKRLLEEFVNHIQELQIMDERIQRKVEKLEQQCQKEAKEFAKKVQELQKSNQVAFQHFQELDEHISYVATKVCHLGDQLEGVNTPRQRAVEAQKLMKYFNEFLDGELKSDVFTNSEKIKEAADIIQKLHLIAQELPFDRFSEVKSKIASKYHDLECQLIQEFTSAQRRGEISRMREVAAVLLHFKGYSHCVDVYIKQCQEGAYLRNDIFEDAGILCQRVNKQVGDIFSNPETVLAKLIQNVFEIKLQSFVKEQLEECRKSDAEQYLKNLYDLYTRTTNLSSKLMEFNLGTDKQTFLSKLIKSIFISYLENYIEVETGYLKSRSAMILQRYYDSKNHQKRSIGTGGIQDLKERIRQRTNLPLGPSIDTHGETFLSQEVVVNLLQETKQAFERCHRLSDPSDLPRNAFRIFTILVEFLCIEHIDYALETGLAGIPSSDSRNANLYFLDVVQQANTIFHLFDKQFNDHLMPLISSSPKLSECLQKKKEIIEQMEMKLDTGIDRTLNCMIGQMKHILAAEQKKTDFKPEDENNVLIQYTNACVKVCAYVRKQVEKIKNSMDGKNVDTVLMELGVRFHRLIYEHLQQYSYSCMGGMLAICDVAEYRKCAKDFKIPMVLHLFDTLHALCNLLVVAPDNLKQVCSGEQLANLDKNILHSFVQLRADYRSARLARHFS
Chain of UniProt Q8WWZ3 (Q8WWZ3 whole entry, looked up): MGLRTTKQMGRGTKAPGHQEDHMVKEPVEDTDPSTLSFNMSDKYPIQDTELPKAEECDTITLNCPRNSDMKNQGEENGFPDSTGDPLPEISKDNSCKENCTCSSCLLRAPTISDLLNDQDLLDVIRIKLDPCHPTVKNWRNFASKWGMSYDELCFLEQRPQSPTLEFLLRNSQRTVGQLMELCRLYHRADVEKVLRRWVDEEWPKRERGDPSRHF
Chain of UniProt O94905 (O94905 whole entry, looked up): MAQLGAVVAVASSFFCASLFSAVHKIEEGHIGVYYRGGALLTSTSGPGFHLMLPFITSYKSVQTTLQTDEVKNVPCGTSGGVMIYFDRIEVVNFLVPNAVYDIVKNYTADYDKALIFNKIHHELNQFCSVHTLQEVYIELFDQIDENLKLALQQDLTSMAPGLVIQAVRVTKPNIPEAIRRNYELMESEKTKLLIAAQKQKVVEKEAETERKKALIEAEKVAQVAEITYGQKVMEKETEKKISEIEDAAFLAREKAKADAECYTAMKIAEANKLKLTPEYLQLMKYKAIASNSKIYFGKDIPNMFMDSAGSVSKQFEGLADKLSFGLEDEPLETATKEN
Chain of UniProt Q9UK97 (Q9UK97 whole entry, looked up): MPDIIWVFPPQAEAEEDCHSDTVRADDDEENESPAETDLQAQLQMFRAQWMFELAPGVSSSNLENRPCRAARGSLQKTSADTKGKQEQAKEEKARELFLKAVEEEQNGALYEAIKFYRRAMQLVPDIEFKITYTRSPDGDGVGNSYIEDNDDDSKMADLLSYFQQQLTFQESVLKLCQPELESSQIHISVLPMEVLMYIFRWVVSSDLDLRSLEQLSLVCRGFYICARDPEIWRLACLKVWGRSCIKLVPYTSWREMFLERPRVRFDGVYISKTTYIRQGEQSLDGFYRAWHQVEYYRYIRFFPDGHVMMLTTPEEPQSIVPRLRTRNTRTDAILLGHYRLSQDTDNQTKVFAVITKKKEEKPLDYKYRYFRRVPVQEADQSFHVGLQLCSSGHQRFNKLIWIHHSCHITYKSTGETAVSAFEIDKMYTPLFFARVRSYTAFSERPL
Chain of UniProt A6NHQ2 (A6NHQ2 whole entry, looked up): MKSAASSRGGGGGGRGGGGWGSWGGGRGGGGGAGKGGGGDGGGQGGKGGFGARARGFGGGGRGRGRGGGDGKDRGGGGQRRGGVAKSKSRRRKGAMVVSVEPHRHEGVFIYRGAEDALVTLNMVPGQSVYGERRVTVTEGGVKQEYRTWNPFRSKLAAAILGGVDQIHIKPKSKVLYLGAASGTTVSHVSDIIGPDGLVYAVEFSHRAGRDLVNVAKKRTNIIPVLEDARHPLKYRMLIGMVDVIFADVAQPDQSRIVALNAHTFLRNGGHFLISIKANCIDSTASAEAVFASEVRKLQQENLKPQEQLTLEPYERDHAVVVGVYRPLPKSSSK
Chain of UniProt Q96F86 (Q96F86 whole entry, looked up): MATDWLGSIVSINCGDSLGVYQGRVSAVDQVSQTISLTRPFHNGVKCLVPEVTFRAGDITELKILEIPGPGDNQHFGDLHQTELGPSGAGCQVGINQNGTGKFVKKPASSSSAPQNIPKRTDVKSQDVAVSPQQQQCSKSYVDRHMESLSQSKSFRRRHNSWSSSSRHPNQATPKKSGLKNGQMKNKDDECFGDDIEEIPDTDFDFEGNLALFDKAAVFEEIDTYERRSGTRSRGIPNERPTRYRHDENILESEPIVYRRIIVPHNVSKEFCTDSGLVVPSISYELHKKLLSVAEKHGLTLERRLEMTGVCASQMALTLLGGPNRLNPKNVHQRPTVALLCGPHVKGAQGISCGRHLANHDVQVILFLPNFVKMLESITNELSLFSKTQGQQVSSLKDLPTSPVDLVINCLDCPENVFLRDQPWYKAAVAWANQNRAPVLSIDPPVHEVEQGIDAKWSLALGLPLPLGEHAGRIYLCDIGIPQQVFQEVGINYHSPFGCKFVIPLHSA
Chain of UniProt Q15723 (Q15723 whole entry, looked up): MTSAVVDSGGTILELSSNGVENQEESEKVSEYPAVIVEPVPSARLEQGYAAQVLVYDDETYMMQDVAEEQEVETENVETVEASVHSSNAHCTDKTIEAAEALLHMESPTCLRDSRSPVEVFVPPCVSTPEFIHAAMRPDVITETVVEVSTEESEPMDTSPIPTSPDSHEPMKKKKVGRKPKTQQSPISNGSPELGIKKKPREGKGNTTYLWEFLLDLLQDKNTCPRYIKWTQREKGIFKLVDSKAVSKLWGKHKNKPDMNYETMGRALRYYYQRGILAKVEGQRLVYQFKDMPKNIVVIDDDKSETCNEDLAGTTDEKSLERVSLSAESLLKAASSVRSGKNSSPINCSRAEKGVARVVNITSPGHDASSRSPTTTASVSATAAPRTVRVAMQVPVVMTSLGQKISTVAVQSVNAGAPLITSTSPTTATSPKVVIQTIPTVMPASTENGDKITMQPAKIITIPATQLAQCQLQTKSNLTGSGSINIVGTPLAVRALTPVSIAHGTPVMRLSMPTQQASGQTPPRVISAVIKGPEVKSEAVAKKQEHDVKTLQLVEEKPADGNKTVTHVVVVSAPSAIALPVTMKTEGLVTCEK

| Target | log2 fold change [1] | log2 fold change [2] | log2 fold change [3] | log2 fold change [4] | log2 fold change [5] | log2 fold change [6] | log2 fold change [7] | log2 fold change [8] | log2 fold change [9] | log2 fold change [10] | log2 fold change [11] | log2 fold change [12] | log2 fold change [13] | log2 fold change [14] | log2 fold change [15] | log2 fold change [16] | log2 fold change [17] | log2 fold change [18] | log2 fold change [19] | log2 fold change [20] |
| --- | --- | --- | --- | --- | --- | --- | --- | --- | --- | --- | --- | --- | --- | --- | --- | --- | --- | --- | --- | --- |
| EXOC5 (UniProt O00471) | 0.033 | 0.03 | 0.044 | -0.036 | -0.081 | 0.02 | 0.068 | -0.115 | 0.044 | 0.022 | 0.004 | -0.064 | -0.011 | 0.007 | -0.07 | 0.029 | -0.102 | 0.029 | -0.025 | 0.002 |
| ELF2 (UniProt Q15723) | -0.022 | -0.056 | -0.123 | 0.005 | 0.042 | 0.031 | 0.086 | -0.078 | -0.023 | -0.004 | 0.023 | 0.016 | 0.024 | -0.013 | -0.062 | 0.028 | 0.038 | -0.101 | -0.06 | 0.047 |
| EDARADD (UniProt Q8WWZ3) | -0.066 | 0.02 | 0.255 (active) | -0.023 | -0.006 | -0.011 | -0.14 | 0.057 | 0.04 | -0.074 | -0.015 | -0.003 | 0.019 | 0.009 | -0.068 | 0.013 | -0.072 | -0.075 | 0.027 | 0.043 |
| FBLL1 (UniProt A6NHQ2) | 0.081 | 0.019 | 0.107 | 0.003 | -0.041 | -0.014 | -0.307 (active) | 0.046 | -0.075 | 0.056 | -0.009 | -0.049 | -0.036 | 0.047 | 0.081 | 0.042 | 0.056 | 0.012 | 0.005 | 0.035 |
| FBXO9 (UniProt Q9UK97) | -0.025 | 0.007 | 0.116 | 0.135 | -0.012 | -0.015 | 0.049 | -0.083 | -0.013 | 0.021 | 0.099 | -0.006 | -0.015 | 0.104 | 0.037 | 0.078 | -0.042 | -0.011 | -0.402 (active) | 0.04 |
| GAMT (UniProt Q14353) | 0.037 | 0.045 | 0.112 | 0.036 | 0.007 | 0.011 | 0.003 | -0.029 | -0.014 | 0.018 | 0.025 | -0.059 | 0.055 | 0.068 | 0.038 | -0.028 | 0.039 | 0.018 | -0.021 | -0.035 |
| ERLIN2 (UniProt O94905) | -0.003 | 0.012 | 0.021 | 0.05 | -0.029 | 0.012 | 0.384 (active) | -0.135 | 0.008 | -0.008 | 0.164 | 0.016 | 0.005 | 0.002 | 0 | 0.045 | -0.164 | 0 | -0.06 | 0.005 |
| EDC3 (UniProt Q96F86) | -0.011 | 0.019 | -0.01 | 0.066 | -0.016 | -0.012 | -0.017 | -0.043 | 0.006 | 0.018 | -0.045 | -0.1 | 0.003 | 0.009 | 0.038 | 0.019 | -0.071 | 0.025 | -0.02 | -0.042 |
